The nature of assay [1]: Quantitative highthroughput screen to assess conditional lethalithy of NOMO1 cells grown in RPMI1640 with untreated serum (RPMI+s) (AID 1963876). Further: nearly all actives have a fitted effect of over 35% in size. In outline:
(§1)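 Each medium arm—HPLM with 10% dialyzed FBS, or RPMI1640 with 5 mM glucose and 10% untreated or dialyzed FBS—was screened against an 11-point, 3-fold compound titration for 48 h at 37 °C, with CellTiter-Glo luminescence as endpoint.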

Assay [2] can be described thus: Quantitative highthroughput screen to assess conditional lethalithy of NOMO1 cells grown in RPMI1640 with dialyzed fetal bovine serum (RPMI+ds) (AID 1963877). Further: nearly all actives have a fitted effect of over 30% in size. On viability: series mostly up to about 46 µM. The essentials: as §1
Assay [3] in a line: Quantitative highthroughput screen to assess conditional lethalithy of NOMO1 cells grown in Human Plasma-Like Medium with dialyzed fetal bovine serum (HPLM+ds) (AID 1963878). Further: nearly all actives have a fitted effect of over 35% in size. In outline:
as §1

Assay [4] can be described thus: Quantitative highthroughput screen to assess conditional lethalithy of P12 Ichikawa cells grown in Human Plasma-Like Medium with dialyzed fetal bovine serum (HPLM+ds) (AID 1963879). Further: nearly all actives have a fitted effect of over 35% in size. On viability: series mostly up to about 46 µM. To be noted: Potency: viability. The essentials:
as §1

Assay [5] in a line: Quantitative highthroughput screen to assess conditional lethalithy of P12 Ichikawa cells grown in RPMI1640 with dialyzed fetal bovine serum (RPMI+ds) (AID 1963880). Further: nearly all actives have a fitted effect of over 35% in size. The settings on record: Potency: P12-Ichikawa viability. The essentials: as §1
Assay [6] is described as follows: Quantitative highthroughput screen to assess conditional lethalithy of P12 Ichikawa cells grown in RPMI1640 with untreated serum (RPMI+s) (AID 1963881). Further: nearly all actives have a fitted effect of over 35% in size. On viability: series mostly up to about 46 µM. To be noted: Potency: viability. The essentials: as §1
Assay [7] can be described thus: Quantitative highthroughput screen to assess conditional lethalithy of SEM cells grown in Human Plasma-Like Medium with dialyzed fetal bovine serum (HPLM+ds) (AID 1963882). Further: nearly all actives have a fitted effect of over 35% in size. On viability: series mostly up to about 46 µM. In outline:
as §1

A short description of assay [8]: Quantitative highthroughput screen to assess conditional lethalithy of SEM cells grown in RPMI1640 with unreated serum (RPMI+s) (AID 1963883). Further: nearly all actives have a fitted effect of over 35% in size. In outline:
as §1

A short description of assay [9]: Quantitative highthroughput screen to assess conditional lethalithy of SEM cells grown in RPMI1640 with dialyzed fetal bovine serum (RPMI+ds) (AID 1963884). Further: nearly all actives have a fitted effect of over 35% in size. On viability: series mostly up to about 46 µM. In outline: as §1

SMILES strings stand for the structures. Results filed as inconclusive are left out. Activity calls are given as the source filed them. The call rests on the fitted dose curve; in most records, active means well fitted curve in the direction sought with a large enough effect; inconclusive means small, poorly fitted or top-dose-only effect, or another doubt; inactive means no such curve, though single readings can be large; an effect the other way counts as inactive or inconclusive.
Potency means the concentration at half of the fitted maximal effect.

Regarding `COc1ccccc1N1CCN(CCN(C(=O)C2CCCCC2)c2ccccn2)CC1`, the Potency entry in [1], in assay [2], in [3], in assay [4], in [5] and in assay [6] was “inactive” in each case. Further, the Potency result in assay [7], in assay [8] and in assay [9] was “inactive” in each case.

Turning to `Cc1[nH]c2ccccc2c1CCNCc1ccc(C=CC(=O)NO)cc1`, the Potency in assay [1] is 0.743 µM (active); in assay [2], 0.743 µM (active); in assay [3], 0.526 µM (active); in assay [4], 0.59 µM (active); in assay [5], 0.662 µM (active); in [6], 0.469 µM (active). For the same molecule, the Potency was 0.209 µM (active) in assay [7], 264 nM (active) in assay [8] and 0.264 µM (active) in [9].

For the molecule `CN1CC(=O)N2C(Cc3c([nH]c4ccccc34)[C@H]2c2ccc3c(c2)OCO3)C1=O` (some centres undefined), the Potency entry in [1], in [2], in [3], in assay [4], in assay [5] and in [6] was “inactive” each time. Further, the Potency entry in [7], in [8] and in assay [9] was “inactive” throughout.

Turning to `C[C@H](Cn1cnc2c(N)ncnc21)OCP(=O)(O)O`, the Potency result in assay [1], in assay [2], in assay [3], in assay [4], in assay [5] and in assay [6] was “inactive” throughout. The Potency entry in assay [7], in assay [8] and in [9] was “inactive” throughout.

Regarding `NC(=O)c1ncn([C@@H]2O[C@H](CO)[C@@H](O)[C@@H]2O)c1O`, the Potency result in assay [1], in [2], in [3], in assay [4], in assay [5] and in assay [6] was “inactive” in each case. The Potency entry in assay [7], in assay [8] and in [9] was “inactive” each time.

On to `Cc1nc(NC(=O)N2CCC[C@@H]2C(N)=O)sc1-c1csc(C(C)(C)C)n1`, for which the Potency is 2.35 µM (active) in [1]; 1.66 µM (active) in assay [2]; 1.48 µM (active) in assay [3]; 1.66 µM (active) in assay [4]; 2.35 µM (active) in [5]; 1.66 µM (active) in assay [6]. In addition, the Potency in assay [7] is 1.05 µM (active); in [8], 743 nM (active); in assay [9], 1.05 µM (active).

Consider `CCN1CCN(C(=O)N[C@H](C(=O)N[C@@H]2C(=O)N3C(C(=O)O)=C(CSc4nnnn4C)CS[C@@H]23)c2ccc(O)cc2)C(=O)C1=O`, for which the Potency result in [1], in assay [2], in assay [3], in assay [4], in assay [5] and in assay [6] was “inactive” throughout. Besides, the Potency result in assay [7], in assay [8] and in [9] was “inactive” throughout.

Regarding `CC(C)(O)Cn1c(NC(=O)c2ccc(-c3cn[nH]c3)s2)nc2cc(CN3CCOCC3)ccc21`, the Potency in assay [1] is 4.18 µM (active); in assay [2] it was 4.18 µM (active); in assay [3] it was 2.96 µM (active); in assay [4], 2.35 µM (active); in assay [5], 2.35 µM (active); in assay [6], 2.96 µM (active). The Potency in assay [7] is 0.105 µM (active); in [8] it was 66.2 nM (active); in assay [9], 0.0935 µM (active).

Consider `CC(C)c1onc(-c2c(Cl)cccc2Cl)c1COc1ccc(C=Cc2cccc(C(=O)O)c2)c(Cl)c1`, for which the Potency entry in assay [1], in assay [2], in assay [3], in [4], in assay [5] and in assay [6] was “inactive” throughout. Besides, the Potency entry in [7] and in assay [8] was “inactive” each time.

Take `COc1cc(N2CCC(C(N)=O)CC2)ccc1Nc1nc(N)c(Cl)c(Nc2ccccc2S(=O)(=O)C(C)C)n1`: the Potency in assay [1] is 20.9 µM (active); in assay [2], 16.6 µM (active); in assay [3] it was 16.6 µM (active); in assay [4], 23.5 µM (active); in assay [5], 18.7 µM (active); in [6], 18.7 µM (active). In addition, the Potency in assay [7] is 8.33 µM (active); in assay [8] it was 4180 nM (active); in assay [9], 9.35 µM (active).

Turning to `CC(C=CC1=C(C)CCCC1(C)C)=CC=CC(C)=CC(=O)Nc1ccc(O)cc1`, the Potency in assay [1] is 30.3 µM (active); in [2] it was 17.1 µM (active); in assay [3] it was 15.2 µM (active); in [4], 6.05 µM (active); in assay [5] it was 2.7 µM (active); in assay [6] it was 6.05 µM (active). In addition, the Potency in assay [7] is 3.4 µM (active); in assay [8] it was 6050 nM (active); in [9], 3.03 µM (active).

Turning to `COc1cc(Nc2ncc(F)c(Nc3ccc4c(n3)NC(=O)C(C)(C)O4)n2)cc(OC)c1OC`, the Potency in assay [1] was 5.9 µM (active); in assay [2] it was 9.35 µM (active); in [3], 4.69 µM (active); in assay [4] it was 4.18 µM (active); in [5] it was 5.26 µM (active); in assay [6], 5.26 µM (active). The Potency in [7] is 1.66 µM (active); in [8], 1480 nM (active); in assay [9] it was 1.66 µM (active).

Turning to `C=C1CCC2[C@](C)(CO)C(O)CC[C@]2(C)C1CC=C1C(=O)OCC1O` (some centres undefined), the Potency result in assay [1], in assay [2], in assay [3], in assay [4], in assay [5] and in assay [6] was “inactive” each time. Moreover, the Potency result in [7] and in assay [9] was “inactive” throughout. Besides, the Potency in assay [8] was 34 nM (active).

In the case of `C[C@@H]1O[C@@H](O[C@H]2CC[C@@]3(C)[C@H](CC[C@@H]4[C@H]3C[C@@H](O)[C@]3(C)[C@@H](C5=CC(=O)OC5)CC[C@]43O)C2)C[C@H](O)[C@@H]1O[C@H]1C[C@H](O)[C@H](O[C@H]2C[C@H](O)[C@@H](O)[C@@H](C)O2)[C@H](C)O1` (stereo in doubt), the Potency in assay [1] was 0.605 µM (active); in assay [2], 0.382 µM (active); in [3], 0.191 µM (active); in assay [4], 0.0855 µM (active); in assay [5], 0.191 µM (active); in [6], 0.27 µM (active). Also, the Potency in [7] was 0.0959 µM (active); in [8], 382 nM (active); in assay [9], 0.27 µM (active).

With `C[C@]12CC[C@H](O)CC1=CC[C@@H]1[C@H]2CC[C@]2(C)C(c3cccnc3)=CC[C@H]12`, the Potency entry in assay [1], in [2], in assay [3], in [4], in assay [5] and in assay [6] was “inactive” each time. Moreover, the Potency result in [7], in [8] and in assay [9] was “inactive” in each case.

For the origin of these results see PubChem BioAssay (NCATS).
